The entries come from a sample that favours hits as a whole.
Dicer processing: blocks human Dicer maturation of pre-miR-21 | cat-ELCCA pre-miR-21 Dicer processing, chemiluminescence; hits give high values | z-score at 25 µM | 47,000 compounds, 6% hits; in the data active means z-score above about 3, passing the limit was not always enough;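 further: plate controls were vehicle for no effect and no enzyme for full effect; higher signal means more uncleaved substrate so more Dicer inhibition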
Target sequence (Q9UPY3 whole entry, looked up): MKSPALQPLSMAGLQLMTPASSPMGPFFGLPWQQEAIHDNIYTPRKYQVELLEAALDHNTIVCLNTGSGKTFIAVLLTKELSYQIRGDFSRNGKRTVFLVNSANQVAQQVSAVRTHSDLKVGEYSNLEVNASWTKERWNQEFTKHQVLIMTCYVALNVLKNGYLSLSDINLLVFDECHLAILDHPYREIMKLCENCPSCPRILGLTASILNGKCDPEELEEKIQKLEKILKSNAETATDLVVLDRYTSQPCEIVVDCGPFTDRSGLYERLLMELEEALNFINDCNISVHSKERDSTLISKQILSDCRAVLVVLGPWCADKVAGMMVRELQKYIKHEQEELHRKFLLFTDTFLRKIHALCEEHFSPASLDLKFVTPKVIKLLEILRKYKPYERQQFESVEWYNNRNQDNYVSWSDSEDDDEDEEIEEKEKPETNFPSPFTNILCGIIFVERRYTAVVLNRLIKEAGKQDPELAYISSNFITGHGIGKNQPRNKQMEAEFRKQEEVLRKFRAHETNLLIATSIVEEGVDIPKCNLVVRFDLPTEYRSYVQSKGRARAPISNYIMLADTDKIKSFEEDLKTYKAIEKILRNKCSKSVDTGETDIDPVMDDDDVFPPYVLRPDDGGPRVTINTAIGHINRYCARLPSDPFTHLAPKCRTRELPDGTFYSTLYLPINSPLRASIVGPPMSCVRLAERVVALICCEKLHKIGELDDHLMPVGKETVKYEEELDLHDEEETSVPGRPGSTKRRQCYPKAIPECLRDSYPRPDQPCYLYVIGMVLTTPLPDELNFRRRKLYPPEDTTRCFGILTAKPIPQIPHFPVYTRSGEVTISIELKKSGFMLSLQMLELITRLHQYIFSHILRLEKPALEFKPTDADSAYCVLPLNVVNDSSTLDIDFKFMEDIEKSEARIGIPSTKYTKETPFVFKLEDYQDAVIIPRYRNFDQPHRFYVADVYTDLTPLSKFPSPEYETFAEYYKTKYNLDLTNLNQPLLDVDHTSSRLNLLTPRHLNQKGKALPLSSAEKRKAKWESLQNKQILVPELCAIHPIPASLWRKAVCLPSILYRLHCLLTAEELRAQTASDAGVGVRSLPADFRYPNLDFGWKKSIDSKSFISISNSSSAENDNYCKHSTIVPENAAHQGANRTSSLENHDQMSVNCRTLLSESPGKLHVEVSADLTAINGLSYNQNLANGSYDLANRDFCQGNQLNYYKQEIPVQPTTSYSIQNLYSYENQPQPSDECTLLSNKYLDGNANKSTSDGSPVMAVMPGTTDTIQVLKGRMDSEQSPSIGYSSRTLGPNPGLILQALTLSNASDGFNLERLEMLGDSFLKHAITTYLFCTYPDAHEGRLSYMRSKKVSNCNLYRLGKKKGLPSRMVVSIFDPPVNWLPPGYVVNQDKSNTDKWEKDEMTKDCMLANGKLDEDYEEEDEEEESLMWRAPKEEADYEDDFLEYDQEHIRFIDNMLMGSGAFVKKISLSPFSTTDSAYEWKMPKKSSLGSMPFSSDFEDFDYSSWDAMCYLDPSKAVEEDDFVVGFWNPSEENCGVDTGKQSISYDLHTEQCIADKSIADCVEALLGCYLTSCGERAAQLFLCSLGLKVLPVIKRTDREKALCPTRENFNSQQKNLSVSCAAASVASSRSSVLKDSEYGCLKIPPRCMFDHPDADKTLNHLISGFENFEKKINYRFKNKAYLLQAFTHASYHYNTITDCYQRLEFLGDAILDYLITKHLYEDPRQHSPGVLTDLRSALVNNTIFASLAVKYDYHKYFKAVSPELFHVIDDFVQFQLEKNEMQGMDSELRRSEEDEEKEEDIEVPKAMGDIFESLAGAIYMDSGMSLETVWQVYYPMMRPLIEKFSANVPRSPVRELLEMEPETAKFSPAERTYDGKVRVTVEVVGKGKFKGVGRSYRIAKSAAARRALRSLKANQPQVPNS
Active calls of the source: *.

SMILES | Dicer processing
NNC(=O)Nc1ccc(C(F)(F)F)cc1Cl | 0.71
Cc1ccc(S(=O)(=O)Nc2cc(C)c(O)c(Cl)c2)cc1 | 0.77
CC(=O)Nc1ccc(NC(=O)c2nccnc2C(=O)O)cn1 | -0.06
COC(=O)c1c(C)nn(C(C)=O)c1COc1ccccc1 | -0.24
COC(=O)c1cc(S(=O)(=O)N2CCN(C(c3ccccc3)c3ccccc3)CC2)oc1C | -0.26
O=C(CSc1nc2ccccc2nc1N1CCCC1)N1CCN(c2ccc(F)cc2)CC1 | 2.58
CS(=O)(=O)n1nc(-c2ccco2)nc1SCc1ccccc1 | 2.25
COc1nc2c(c(-c3ccc(Cl)cc3Cl)c1C#N)CCc1ccccc1-2 | 3.13*
O=C(CSc1nnc2ccccn12)Nc1cccc(-c2nc3ccccc3s2)c1 | -1.33
CCOC(=O)C(O)(NC(=O)c1ccccc1C)C(F)(F)F (configuration not stated) | 2.57
CC(C)(C)OC(=O)NC1CCN(c2nccc(C(F)(F)F)n2)CC1 | -0.73
CCc1nc(CN2CCN(c3ccc(F)cc3)CC2)c(C)[nH]1 | -0.43
NCC(c1ccccc1)c1ccc2c(c1)OCCO2 (configuration not stated) | -0.74
Cc1cc(C)c2oc3nc(N)c(C#N)cc3c(=O)c2c1 | -2.94
Cc1sc(NC(=O)c2ccc(C(C)(C)C)cc2)c(C#N)c1C | 2.63
Cc1ccc(/C=N/NC(=O)Cn2nc3n(c2=O)-c2ccccc2SC3)o1 | 1.29
Cn1cc(Cl)c(C(=O)Nc2ccc(F)cc2F)n1 | -0.87
Cc1onc(-c2ccccc2Cl)c1NC(=O)Nc1ccc(F)cc1 | 1.16
CSC(=NCc1ccco1)Nc1ccc(C)cc1C | 4.12*
CC#CCCCC(=O)Nc1nc2ccc(OC)cc2s1 | -5.51
Oc1c(Cl)cc(Cl)c2cccnc12 | 3.06*
CSc1nc(N)n(-c2ncccc2C(F)(F)F)n1 | 2.52
COc1ccc2cc(-c3ccn[nH]3)ccc2c1 | -1.14
O=S(=O)(Nc1ccc(Oc2ccc(F)cc2)nc1)c1cccc2cccnc12 | 0.4
COC(=O)c1sc2ncccc2c1O | -0.01
SMILES | Dicer processing
Cc1c(CC(=O)O)sc2ccc(Cl)cc12 | -1.14
O=C(NCc1ccco1)c1cc2n(n1)C(C(F)(F)F)CC(c1ccc(Br)cc1)N2 (configuration not stated) | 3.48*
COc1ccc(C2Nn3c(nnc3-c3ccccc3)SC2C(=O)NCC2CCCO2)cc1Cl (configuration not stated) | 6.64*
CC1(C)CC(=O)C=C(Sc2nc3cc(Cl)ccc3s2)C1 | 2.66
CCCCCCC(=O)Oc1ccc(N2C(=O)CCC2=O)cc1 | 1.43
COc1cc(C2NC(C(=O)O)CS2)ccc1OCc1ccccc1C (configuration not stated) | -0.97
O=C(NNC1=Nc2ccccc2SC1)c1cccs1 | -1.24
N/C(CS(=O)(=O)Cc1ccco1)=N\O | 4.46*
O=C(O)/C(=N/NC(=O)c1ccc(Cl)cc1)c1ccccc1 | 2.73
CCN(CC)CCn1c(NCc2cc(OC)ccc2OC)nc2ccccc21 | 2.55
CCOC(=O)c1sc(N2C(=O)c3oc4ccc(C)cc4c(=O)c3C2c2cccc(O)c2)nc1C (configuration not stated) | 0.48
O=C1c2cccc3c(Sc4ccccc4)ccc(c23)C(=O)N1Cc1ccccc1 | 5.23*
CCOC(=O)c1cnc2ccc(OC)cc2c1Cl | -0.1
CC(C)(C)c1csc(NS(=O)(=O)c2ccc(Cl)cc2)n1 | -1.9
CSC(=CC(=O)c1ccc(Cl)cc1)SC | -0.68
COc1cccc(C2C3=C(Nc4c2c(=O)n(C)c(=O)n4C)c2ccccc2C3=O)c1 (configuration not stated) | -1.38
CCOC(=O)c1c(C)noc1-c1csc(Nc2c(C)cc(C)cc2C)n1 | 0.39
O=C1CC(c2ccc(Cl)cc2)c2ccc3ccccc3c2N1 (configuration not stated) | 0.16
Cc1cc(N=CNO)c2ccccc2n1 | -0.52
CC(C)c1ccc(OCC(O)Cn2c[n+](C)c3ccccc32)cc1 (configuration not stated) | -0.56
N=C(N)SCc1c(F)cccc1Cl | 0.92
N#Cc1cccc(S(=O)(=O)N2CCN(c3cc(C(F)(F)F)nc4ccccc34)CC2)c1 | -0.05
CC(=O)c1sc2nc(C(F)(F)F)nn2c1C | 0.35
COC(=O)c1sc(SC)c2c1CC(C)(C)C/C2=N\OC(=O)c1ccc(Cl)cc1 | 3.31*
COc1cc(C2NC(=O)c3c(sc4c3CCCC4)N2)cc(Br)c1OC (configuration not stated) | 4.14*
SMILES | Dicer processing
COc1ccc(OC)c(Nc2nc3nonc3nc2Nc2ccc(F)cc2)c1 | 4.07*
CN(C)/C=C/C(=O)c1ccc(Cl)c(Cl)c1 | 4.92*
Cc1ccc(C2/C(=C(\O)c3ccc(F)cc3)C(=O)C(=O)N2Cc2cccnc2)cc1 (configuration not stated) | -5.3
O=c1oc(-c2cccc(Cl)c2)nc2ccccc12 | 0.1
S=c1[nH]nc(-c2ccco2)n1-c1ccc(OCc2ccccc2)cc1 | -0.84
COC(=O)/C=c1\sc2nc3cc(Cl)c(Cl)cc3n2c1=O | -1.15
COC(=O)CSc1nc2sc3c(c2c(=O)n1-c1ccc(OC)cc1)CCCC3 | 24.1
O=c1c2cc(-c3ccccc3)sc2[nH]c(=S)n1-c1ccccc1 | 4.06*
O=C1NC(=S)S/C1=C\c1ccc([N+](=O)[O-])s1 | -0.38
CCCS(=O)(=O)c1c(S(=O)(=O)CCC)c2ccccn2c1C(=O)c1ccc(C)cc1 | 31.4
FC(F)(F)c1cc(Nc2nc(-c3cc(-c4ccccc4)no3)cs2)cc(C(F)(F)F)c1 | 0.65
O=C(COc1ccccc1SCc1ccc(Cl)cc1)NNC(=O)c1ccccc1Cl | 0.64
CCOc1ccc2c(C)[nH]c(=O)cc2c1 | 1.91
COc1cc(CNc2nc3c(C)cc(C)cc3s2)ccc1O | 3.13*
CC(=NCc1cccc(CN=C(C)c2ccccc2O)c1)c1ccccc1O | 1.89
CCOC(=O)C1=NN(c2ccc(OC)cc2)C2C(=O)N(c3ccccc3)C(=O)C12 (configuration not stated) | 4.69*
CCOC(=O)/C(C#N)=N/Nc1cc(-c2ccccc2)[nH]n1 | -2.41
O=C(CSc1nc2ccccc2nc1N1CCCCC1)N1CCN(C2CCCC2)CC1 | 1.38
CCCOc1cccc(C2CCCCN(C)C2=O)c1 (configuration not stated) | -1.76
O=C(Cn1c(-c2ccccc2)cc(=O)n2ncnc12)N/N=C/c1ccc2c(c1)OCO2 | -0.78
CC(C)(CO)NC(=S)Nc1ccc(F)cc1 | 1.12
Nc1ccc2oc(-c3ccc(-c4nc5cc(N)ccc5o4)cc3)nc2c1 | 1.09
C=CCSc1nnc2c3ccccc3n(CC=C)c2n1 | 3.24*
O=C(CSc1nc2ccccc2[nH]1)Nc1ncccn1 | 0.74
O=C(CSc1cc(C(F)(F)F)nc2ccccc12)NNC(=O)c1ccc(Cl)cc1 | 0.54
SMILES | Dicer processing
CC(C)OC(=O)c1ccc(COC(=O)CCc2nc3ccccc3[nH]c2=O)cc1 | 3.37*
COc1ccc(Nc2cc(C)nc(N3CCOCC3)n2)cc1 | 6.72*
COc1ccc(Nc2nc(N)nc(CN3CCOCC3)n2)cc1 | -0.21
CCOC(=O)c1c(N)oc2c(-c3ccc(C(C)C)cc3)c3c(C(=O)OCC)c(N)oc3cc12 | 0.39
Oc1c(C(Nc2ccc(Cl)cc2)c2cccnc2)ccc2cccnc12 (configuration not stated) | 14.6
CCOC(=O)C1=C(C)N(c2ccc(C)c(C)c2)C(=O)C1 | 9.82
